Records with an inconclusive call do not appear. Values without a mark were called inactive. Active and inactive are the calls of the source. Calls come from the whole dose curve.
Experiment: qHTS assay to identify small molecule agonists of the AP-1 signaling pathway (AID 1159526)
Details: ME-180 (cervical carcinoma) AP-1-bla reporter, beta-lactamase FRET ratio, 5 h; series mostly up to 76.8 µM
% is set by controls: 0 for no effect and ±100 for the full control effect.

| SMILES | outcome | activation |
| --- | --- | --- |
| CC(C)OC(=O)CCCCC(=O)OC(C)C | inactive |  |
| CC(=O)Nc1ccc(S(=O)(=O)Nc2ccc([N+](=O)[O-])cc2)cc1 | inactive |  |
| Cc1ccc(S(=O)(=O)O)c(C)c1 | inactive |  |
| CCCCNc1ccc(C(=O)OCCN(C)C)cc1 | inactive |  |
| COc1ccc2c(c1)C(=O)N(CCc1ccc(S(=O)(=O)NC(=O)NC3CCCCC3)cc1)C(=O)C2(C)C | inactive |  |
| CCN(C)C(=O)Oc1cccc([C@H](C)N(C)C)c1 | inactive |  |
| CC(C)CCCCOC(=O)c1ccccc1C(=O)OCCCCC(C)C | inactive |  |
| C=C(C)C(=O)OCC(C)(C)COC(=O)C(=C)C | inactive |  |
| CC(=O)Nc1cccc(C)c1 | inactive |  |
| CC(C)(C)c1nnc(NS(=O)(=O)c2ccc(N)cc2)s1 | inactive |  |
| OCCN(CCO)c1cccc(Cl)c1 | inactive |  |
| COc1cc2c(cc1OC)[C@@H]1CC(=O)[C@@H](CC(C)C)CN1CC2 | inactive |  |
| O=C(c1ccc(O)cc1)c1ccc(O)c(O)c1O | inactive |  |
| CCCCNC1CC(C)(C)NC(C)(C)C1 | inactive |  |
| CCO[Si](CCCS)(OCC)OCC | inactive |  |
| CC(CC=O)CCCC(C)(C)O (stereo not drawn) | inactive |  |
| CCCCCCOC(=O)CC | inactive |  |
| O=C(O)CCSSCCC(=O)O | inactive |  |
| O=C1CCCC(=O)O1 | inactive |  |

| SMILES | outcome | activation |
| --- | --- | --- |
| CCCCCOC(=O)CCC | inactive |  |
| CCCC/C=C\CCCCCCCCCC=O | inactive |  |
| CCOC(=O)c1ccc(OC(=O)CCCCCN=C(N)N)cc1 | inactive |  |
| C=C(C)C(=O)OCc1ccccc1 | inactive |  |
| COP(=O)(OC)OC(c1ccc(Cl)cc1)P(=O)(OC)OC (stereo not drawn) | inactive |  |
| NS(=O)(=O)c1ccc(NC(=O)CCC(=O)O)cc1 | inactive |  |
| CCCCN | inactive |  |
| CCCCCCOc1ccccc1C(N)=O | inactive |  |
| C=C(C)C(=O)OCCN(CC)CC | inactive |  |
| CCCOC(OCCC)OCCC | inactive |  |
| CCOCCOCCOCC | inactive |  |
| CCc1ccc(C=O)cc1 | inactive |  |
| C[Si](C)=O |  | -3.55% [at 6.97 µM] |
| COCCOC(=O)C1=C(C)NC(C)=C(C(=O)OC(C)C)C1c1cccc([N+](=O)[O-])c1 (stereo not drawn) | inactive |  |
| O=C(O)Cc1ccc(Cl)cc1Cl | inactive |  |
| CC(CN)CC(C)(C)CCN (stereo not drawn) | inactive |  |
| NNc1nnc(NN)c2ccccc12 | inactive |  |
| COC(=O)[C@@H]1[C@H]2C[C@H]3c4[nH]c5ccccc5c4CCN3C[C@@H]2CC[C@@H]1O | inactive |  |
| Cc1ccccc1N=O | inactive |  |
